PubChem BioAssay (EPA / NIEHS)
Calls of active or inactive are those of the source. How the source made its calls: active means hit-call score of the fitted dose curve at least 0.9, where 1 is the maximum; inactive means score below 0.9.

Key:
[1] = ATG_E_Box_CIS: Attagene CIS-FACTORIAL HepG2 Assay for human Enhancer Box (E-box) (AID 2282936); conditions: HepG2 E-box cis-reporter transcription, actives raise or lower the signal
Summary of the method: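 E-box-driven reporter transcripts measured in transiently transfected HepG2 after 24 h exposure: RNA reverse-transcribed, PCR-amplified, fluorescently labelled, digested and resolved by capillary electrophoresis. Gain or loss relative to DMSO.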

[2] = ATG_M_61_CIS: Attagene CIS-FACTORIAL HepG2 Assay for M61 Transcription Factor (Internal Marker) (AID 2282937); conditions: HepG2 Attagene CIS-FACTORIAL M61 internal marker reporter; actives raise or lower the signal
Summary of the method: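 Background-control endpoint: HepG2 cells with cis-regulated reporter constructs, 24 h exposure, reporter mRNA detected via fluorescent primer extension and capillary electrophoresis; values from bidirectional fitting with DMSO baseline.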

[3] = ATG_EGR_CIS: Attagene CIS-FACTORIAL HepG2 Assay for human Early Growth Response 1 (EGR1) (AID 2282938); conditions: HepG2 Attagene CIS-FACTORIAL EGR reporter mRNA; actives raise or lower the signal
Summary of the method: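 Endpoint derived by bidirectional fitting versus DMSO vehicle. Method: cis-promoter reporter units transfected into HepG2, 24 h dosing, RNA isolation, RT-PCR with 6-FAM primer extension and HpaI digestion, then capillary electrophoresis fluorescence detection.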

[4] = ATG_Ets_CIS: Attagene CIS-FACTORIAL HepG2 Assay for human Erythroblast Transformation Specific (ETS) (AID 2282941); conditions: HepG2 ETS cis-reporter transcription, actives raise or lower the signal
Summary of the method: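 RT-PCR/capillary electrophoresis fluorescence read-out of reporter mRNA; HepG2 transient multi-reporter transfection; 24 h compound exposure; gain or loss of signal fitted bidirectionally relative to DMSO.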

[5] = target: Hepatocyte nuclear factor 3-beta (Homo sapiens) (UniProt Q9Y261); assay: ATG_FoxA2_CIS: Attagene CIS-FACTORIAL HepG2 Assay for human Forkhead box A2 (FOXA2) (AID 2282942); conditions: HepG2 cis-reporter transcription factor activity, 24 h; actives raise or lower the signal
Chain of Hepatocyte nuclear factor 3-beta (Homo sapiens) (Q9Y261 whole entry, looked up): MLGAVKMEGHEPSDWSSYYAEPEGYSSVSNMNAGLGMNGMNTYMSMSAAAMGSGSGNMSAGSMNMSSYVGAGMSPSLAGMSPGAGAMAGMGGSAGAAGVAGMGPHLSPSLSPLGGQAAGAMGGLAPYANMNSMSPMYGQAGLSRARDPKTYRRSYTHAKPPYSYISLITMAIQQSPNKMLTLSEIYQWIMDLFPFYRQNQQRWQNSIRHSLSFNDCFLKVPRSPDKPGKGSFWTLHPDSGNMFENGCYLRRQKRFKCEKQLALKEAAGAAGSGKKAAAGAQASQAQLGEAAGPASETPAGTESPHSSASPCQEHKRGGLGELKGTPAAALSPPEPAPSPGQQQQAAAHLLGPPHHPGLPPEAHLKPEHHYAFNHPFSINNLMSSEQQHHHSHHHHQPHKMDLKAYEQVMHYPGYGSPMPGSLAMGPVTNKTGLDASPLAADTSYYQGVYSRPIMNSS
Summary of the method: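 Measured: reporter mRNA induction or loss in HepG2 transiently carrying multiple cis-regulated reporter units, 24 h after dosing. Quantified by RT-PCR plus capillary electrophoresis, normalised to DMSO.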

[6] = ATG_FoxO_CIS: Attagene CIS-FACTORIAL HepG2 Assay for human Forkhead box O (FoxO) (AID 2282943); conditions: HepG2 Attagene cis-reporter, FoxO element, mRNA; actives raise or lower the signal
Summary of the method: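 Human hepatoma HepG2 cells carry transiently introduced reporter transcription units controlled by cis promoter elements. Chemical treatment lasted 24 h, and mRNA signal was compared with DMSO.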

[7] = ATG_GATA_CIS: Attagene CIS-FACTORIAL HepG2 Assay for human GATA Binding Protein (AID 2282944); conditions: HepG2 GATA cis-element reporter, Attagene multiplex mRNA; actives raise or lower the signal
Summary of the method: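 HepG2 cells transiently transfected with multiplexed cis-element reporter units measure endogenous GATA activity; after 24 h compound exposure, reporter mRNA quantified by RT-PCR and capillary electrophoresis. Changes fitted in both directions vs DMSO.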

[8] = ATG_GLI_CIS: Attagene CIS-FACTORIAL HepG2 Assay for human Zinc Finger Protein GLI1 (AID 2282945); conditions: HepG2, Attagene cis-factorial reporter mRNA, GLI element; actives raise or lower the signal
Summary of the method: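 Bidirectional curve fits relative to DMSO, using reporter mRNA levels from RT-PCR plus capillary electrophoresis. Cells were HepG2 transiently carrying cis-regulated reporter constructs, harvested 24 h after dosing.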

[9] = target: Bile acid receptor (Homo sapiens) (UniProt Q96RI1); assay: ATG_IR1_CIS: Attagene CIS-FACTORIAL HepG2 Assay for human Nuclear Receptor Subfamily 1 Group H Member 4 (NR1H4), IR1 submotif (AID 2282946); conditions: IR1 reporter transcription, actives raise or lower the signal
Chain of Bile acid receptor (Homo sapiens) (Q96RI1 whole entry, looked up): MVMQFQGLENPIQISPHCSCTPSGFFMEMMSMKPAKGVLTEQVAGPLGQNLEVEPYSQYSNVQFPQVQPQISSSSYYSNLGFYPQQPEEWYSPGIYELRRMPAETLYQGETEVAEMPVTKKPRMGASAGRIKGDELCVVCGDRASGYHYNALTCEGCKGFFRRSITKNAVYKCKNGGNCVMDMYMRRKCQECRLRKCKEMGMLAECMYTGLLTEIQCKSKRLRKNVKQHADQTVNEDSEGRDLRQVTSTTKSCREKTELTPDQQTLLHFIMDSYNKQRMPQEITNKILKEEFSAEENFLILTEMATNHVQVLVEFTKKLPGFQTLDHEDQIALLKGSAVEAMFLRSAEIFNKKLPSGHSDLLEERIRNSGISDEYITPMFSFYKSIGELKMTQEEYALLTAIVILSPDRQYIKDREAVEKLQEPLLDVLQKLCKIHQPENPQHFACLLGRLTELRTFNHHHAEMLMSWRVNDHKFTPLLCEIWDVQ
Summary of the method: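 HepG2 cells transiently transfected with multiplexed cis-element reporter units read endogenous transcription factor activity. After 24 h compound exposure, reporter mRNA was quantified by RT-PCR, fluorescent labelling, HpaI digestion and capillary electrophoresis; bidirectional fitting versus DMSO baseline.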

[10] = ATG_ISRE_CIS: Attagene CIS-FACTORIAL HepG2 Assay for human Interferon Regulatory Factor 1 (IRF1) binding to an Interferon-Stimulated Response Element (ISRE) (AID 2282948); conditions: HepG2 ISRE cis-reporter (Attagene), mRNA transcription readout; actives raise or lower the signal
Summary of the method: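 Read-out: fluorescent RT-PCR products resolved by capillary electrophoresis, reporting endogenous transcription factor activity via ISRE-driven reporter mRNA in transfected HepG2 cells dosed for 24 h; gain or loss fitted relative to DMSO.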

[11] = ATG_M_32_CIS: Attagene CIS-FACTORIAL HepG2 Assay for M32 Transcription Factor (Internal Marker) (AID 2282949); conditions: HepG2 Attagene cis-factorial M32 reporter, mRNA; actives raise or lower the signal;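 further: background control marker of the multiplexed CIS panel rather than a real target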
Summary of the method: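 HepG2 human liver cells transiently transfected with cis-promoter-driven multiple reporter transcription units, dosed 24 h. Reporter mRNA quantified by RT-PCR, FAM-labelled primer extension, HpaI digest and capillary electrophoresis; bidirectional fit versus DMSO baseline.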

[12] = ATG_M_06_CIS: Attagene CIS-FACTORIAL HepG2 Assay for M06 Transcription Factor (Internal Marker) (AID 2282950); conditions: HepG2 Attagene CIS-FACTORIAL M06 internal marker reporter; actives raise or lower the signal
Summary of the method: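 Internal background marker within multiplexed cis-reporter HepG2 system. Cells transiently transfected, dosed 24 h; reporter mRNA measured by RT-PCR, HpaI digestion and capillary electrophoresis. Bidirectional fit relative to DMSO.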

[13] = target: Hypoxia-inducible factor 1-alpha (Homo sapiens) (UniProt Q16665); assay: ATG_HIF1a_CIS: Attagene CIS-FACTORIAL HepG2 Assay for human Hypoxia Inducible Factor 1 (HIF1A) (AID 2282951); conditions: HepG2 Attagene cis-factorial HIF1a reporter transcription; actives raise or lower the signal
Chain of Hypoxia-inducible factor 1-alpha (Homo sapiens) (Q16665 whole entry, looked up): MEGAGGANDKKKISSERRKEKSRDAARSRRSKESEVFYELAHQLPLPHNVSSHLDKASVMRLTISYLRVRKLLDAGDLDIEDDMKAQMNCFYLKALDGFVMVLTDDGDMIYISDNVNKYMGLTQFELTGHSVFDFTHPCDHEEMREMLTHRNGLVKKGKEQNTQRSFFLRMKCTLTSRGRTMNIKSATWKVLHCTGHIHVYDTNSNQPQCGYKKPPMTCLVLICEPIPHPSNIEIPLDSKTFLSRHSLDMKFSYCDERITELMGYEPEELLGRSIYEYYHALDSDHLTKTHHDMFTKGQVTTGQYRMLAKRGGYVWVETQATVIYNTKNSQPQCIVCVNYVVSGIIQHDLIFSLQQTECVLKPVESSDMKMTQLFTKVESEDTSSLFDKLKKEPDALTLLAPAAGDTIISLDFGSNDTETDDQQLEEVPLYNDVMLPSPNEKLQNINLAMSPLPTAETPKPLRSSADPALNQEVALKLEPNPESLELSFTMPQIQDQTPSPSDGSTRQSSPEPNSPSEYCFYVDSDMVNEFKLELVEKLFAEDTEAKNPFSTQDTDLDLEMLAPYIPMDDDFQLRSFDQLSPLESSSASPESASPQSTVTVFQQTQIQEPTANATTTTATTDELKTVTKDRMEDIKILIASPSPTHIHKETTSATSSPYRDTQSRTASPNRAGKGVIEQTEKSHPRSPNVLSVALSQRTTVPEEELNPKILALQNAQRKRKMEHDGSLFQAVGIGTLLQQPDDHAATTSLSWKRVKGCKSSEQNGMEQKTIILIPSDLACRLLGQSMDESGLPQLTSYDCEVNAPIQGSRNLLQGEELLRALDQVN
Summary of the method: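 Dosed 24 h, transfected HepG2 cells yielded total RNA whose reporter transcripts were RT-PCR-amplified and sized by capillary electrophoresis using fluorescent labelling; DMSO defined baseline, with gain and loss of signal both fitted.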

[14] = target: Hepatocyte nuclear factor 6 (Homo sapiens) (UniProt Q9UBC0); assay: ATG_HNF6_CIS: Attagene CIS-FACTORIAL HepG2 Assay for human Hepatocyte Nuclear Factor 6 (HNF6) (AID 2282952); conditions: HepG2 Attagene cis-factorial HNF6 reporter transcription; actives raise or lower the signal
Chain of Hepatocyte nuclear factor 6 (Homo sapiens) (Q9UBC0 whole entry, looked up, the tested form may be a part): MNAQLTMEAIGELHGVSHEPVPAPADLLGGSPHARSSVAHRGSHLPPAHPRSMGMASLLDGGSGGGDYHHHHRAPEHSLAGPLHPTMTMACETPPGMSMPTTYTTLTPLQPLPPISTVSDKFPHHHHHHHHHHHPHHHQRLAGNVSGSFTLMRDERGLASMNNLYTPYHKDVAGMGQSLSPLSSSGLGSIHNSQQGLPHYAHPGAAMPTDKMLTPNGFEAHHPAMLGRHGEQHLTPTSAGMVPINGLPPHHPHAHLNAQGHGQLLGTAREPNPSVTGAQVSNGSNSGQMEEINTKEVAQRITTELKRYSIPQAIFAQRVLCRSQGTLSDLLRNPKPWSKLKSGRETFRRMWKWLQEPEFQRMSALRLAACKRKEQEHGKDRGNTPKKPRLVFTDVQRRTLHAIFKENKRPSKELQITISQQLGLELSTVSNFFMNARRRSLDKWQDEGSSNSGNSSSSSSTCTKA
Summary of the method: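 Using cis-element reporters in HepG2 liver cells, the assay tracks endogenous factor-driven transcription 24 h post-dosing. Signal comes from 6-FAM-labelled, HpaI-digested RT-PCR fragments, with gain or loss scored against DMSO.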

[15] = target: Heat shock factor protein 1 (Homo sapiens) (UniProt Q00613); assay: ATG_HSE_CIS: Attagene CIS-FACTORIAL HepG2 Assay for human Heat Shock Transcription Factor 1 (HSE) (AID 2282953); conditions: HepG2 HSE cis-reporter, Attagene RNA transcription; actives raise or lower the signal
Chain of Heat shock factor protein 1 (Homo sapiens) (Q00613 whole entry, looked up): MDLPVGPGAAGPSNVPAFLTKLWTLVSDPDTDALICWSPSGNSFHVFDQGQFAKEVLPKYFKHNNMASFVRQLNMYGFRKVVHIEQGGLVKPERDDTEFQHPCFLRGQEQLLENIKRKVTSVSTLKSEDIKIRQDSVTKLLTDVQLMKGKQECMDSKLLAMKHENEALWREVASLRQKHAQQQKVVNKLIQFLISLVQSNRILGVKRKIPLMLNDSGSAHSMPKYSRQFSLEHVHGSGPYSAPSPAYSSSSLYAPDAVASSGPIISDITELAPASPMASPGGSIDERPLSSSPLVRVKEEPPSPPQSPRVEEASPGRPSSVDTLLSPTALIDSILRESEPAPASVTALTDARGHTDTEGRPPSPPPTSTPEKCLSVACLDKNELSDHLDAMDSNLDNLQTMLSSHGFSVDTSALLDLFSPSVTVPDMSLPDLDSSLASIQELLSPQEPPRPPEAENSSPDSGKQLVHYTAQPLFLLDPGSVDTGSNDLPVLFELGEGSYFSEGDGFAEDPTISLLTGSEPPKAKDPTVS
Summary of the method: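 HepG2 cells transfected with cis-promoter reporter units sensing endogenous transcription factor activity; reporter mRNA quantified 24 h post-dose by RT-PCR and capillary electrophoresis of 6-FAM-labelled products. Bidirectional fitting against DMSO.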

[16] = ATG_PBREM_CIS: Attagene CIS-FACTORIAL HepG2 Assay for human Phenobarbital-responsive Enhancer Module (PBREM) (AID 2282955); conditions: HepG2 PBREM cis-reporter, Attagene multiplexed transcription; actives raise or lower the signal
Summary of the method: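 Transfected liver-derived HepG2 cells exposed 24 h; PBREM reporter transcript quantified via RT-PCR and capillary electrophoresis, with activity in either direction referenced to DMSO.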

[17] = ATG_GRE_CIS: Attagene CIS-FACTORIAL HepG2 Assay for human Glucocorticoid Response Elements (GRE) (AID 2282947); conditions: HepG2 GRE cis-reporter, Attagene multiplex mRNA; actives raise or lower the signal
Summary of the method: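 Reporter transcripts read by RT-PCR with capillary electrophoresis fluorescence after a 24 h chemical exposure of HepG2 cells transiently transfected with multiple cis-element reporter units. Gain or loss fitted against DMSO.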

[18] = ATG_MRE_CIS: Attagene CIS-FACTORIAL HepG2 Assay for human Metal Responsive Element (MRE) (AID 2282954); conditions: HepG2 MRE cis-reporter transcription, Attagene multiplex; actives raise or lower the signal
Summary of the method: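 Endogenous MRE-dependent transcription read as reporter mRNA in transiently transfected human HepG2 cells at 24 h. RNA reverse-transcribed, PCR-amplified, labelled and resolved by capillary electrophoresis; gain or loss relative to DMSO.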

Measured: AC50

Cc1c(-c2cccnc2)c2ccccc2n1CCCCC(=O)O
not listed: [17] | [18]
inactive: all other assays above

Oc1ccc2c(c1)-c1ccccc1C2
active: [1] 157 µM | [3] 38.6 µM | [9] 1.3 µM | [10] 100 µM | [15] 26.5 µM | [16] 59.6 µM
not listed: [18]
inactive: all other assays above

CCCCCCCCCCCCc1ccccc1
not listed: [17] | [18]
inactive: all other assays above

CCCCC(CC)COC(=O)c1ccc(C(=O)OCC(CC)CCCC)cc1 (stereo unspecified)
not listed: [16] | [17] | [18]
inactive: all other assays above

CNCc1ccc(NC(=O)c2c[nH]c3c2C(=O)CCC3)cc1
active: [10] 71.1 µM
not listed: [9]
inactive: all other assays above

COc1ccc(/C=C/S(=O)(=O)NC(=O)c2ccc(C)cc2Cl)cc1
not listed: [16]
inactive: all other assays above

CC(C)CCCCCCCOC(=O)CCCCC(=O)OCCCCCCCC(C)C
inactive: all assays above
